# Reference: PubChem BioAssay (NCI)
# This is part of a sample that, as a whole, favours compounds with a hit. Of some 83,000 tested, about 20% had one in any assay.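 Results are percent growth after 48 hours of single-concentration exposure. 100 means growth as in untreated cells, lower positive values show inhibition; negative values down to -100 show cell death.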 Values without a mark were called inactive. Calls of active or inactive are those of the source. How the source made its calls: active means growth percent below 10; inactive means the rest.
# Test system: HL-60(TB) leukemia
# Experiment: NCI-60 one-dose screen, 48 h (100 = growth as untreated, 0 = no growth, -100 = all killed)
# Conditions: 10 µM unless noted
row,SMILES,growth
1,COc1cc2c(c(OC)c1OC)CCC(c1cccc(C(=O)Nc3ccc(C#N)cc3)c1)O2 (stereo not drawn),15.2%
2,Brc1c2c(c(Br)c3ccccc13)CCCC2,91.4%
3,CC(=O)N1c2ccccc2NC2=C(C(=O)N(Cc3ccccc3)C2(C)C)C1c1ccco1 (stereo not drawn),9.63% (active)
